Screening data: PubChem BioAssay, National Center for Advancing Translational Sciences (NCATS)
HepG2 viability: kills HepG2 cells in TGF-b inhibitor counter-screen; AID 588856; actives 0.76% (n = 410,000); Potency, µM (highest dose often 46.1 µM), without a hit: at the highest dose activity change, negative = cytotoxicity, hits mostly cytotoxic; HepG2 CAGA-GFP viability, ATP luminescence, 18 h
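CellTiter-Glo luminescence gave cytotoxicity after 18 hours at 37 degrees C. The cells were HepG2 CAGA-GFP in 1% FBS DMEM, stimulated with 500 pg/mL TGF-beta after compound addition. %Activity was normalised to no-cell wells (complete cell-killing) and DMSO (no toxicity), and curves were fitted and classified.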
TGFb SMAD3 inh: TGF-b pathway inhibition. HepG2 CAGA-GFP TGF-b/SMAD3 reporter, GFP fluorescence, 18 h; TGF-beta stimulated, 500 pg/mL final. Potency, µM (highest dose often 46.1 µM), inactives show at the highest dose activity, negative = inhibition, hits mostly inhibitors. actives 1.2% (n = 410,000); further: on the % scale 0 is the no-effect control and ±100 the full control effect; nearly all actives have a fitted effect of over 65% in size
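Per well, imaged GFP fluorescence of HEPG2 CAGA-GFP cells gives the signal; cells get compound, then TGF-beta (500 pg/mL final), 18 h at 37 degrees C; %Activity versus -TGF-beta and +DMSO controls.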
TDP1 cell noCPT: qHTS for Inhibitors of human tyrosyl-DNA phosphodiesterase 1 (TDP1): qHTS in cells in absence of CPT | DT40 Tdp1-/- hTDP1 cells, no CPT, ATP luminescence, 48 h | Potency, µM (top dose mostly 46.2 µM), without a hit: at the highest dose activity change, negative = growth inhibition, actives largely listed as inhibitors | actives 15% (n = 420,000) | AID 686978, 2013; further: on the % scale 0 is the no-effect control and ±100 the full control effect; nearly all actives have a fitted effect of over 55% in size
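Chicken DT40 Tdp1-/- cells stably complemented with human TDP1 were seeded at 400 cells/well with DMSO in place of 20 nM camptothecin. After compound pinning, cells grew at least 48 hr at 37 °C; viability read by CellTiter-Glo luminescence.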
S2 tox: cell viability loss in ATXN counter-screen; S2 cells (HEK-293 line with an ATXN2-luciferase reporter) viability, CellTiter-Fluor protease fluorescence, 24 h; Potency, µM (titrated, usually from 56.7 µM), most hits filed as cytotoxic; actives 0.49% (n = 400,000); AID 651635; further: nearly all actives have a fitted effect of over 40% in size
DT40 TDP1 CPT: DT40-hTDP1 cell growth loss with CPT; actives 12% (n = 420,000); chicken DT40 Tdp1-/-;hTDP1 cells + 20 nM CPT, ATP luminescence, 48 h; AID 686979; Potency, µM (titrated, usually from 46.2 µM), for the others: at the highest dose activity change, negative = growth inhibition, hits mostly inhibitors; further: on the % scale 0 is the no-effect control and ±100 the full control effect; nearly all actives have a fitted effect of over 55% in size
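Chicken DT40 Tdp1-/- cells complemented with human TDP1, 400 cells/well, exposed to compounds plus 20 nM camptothecin for at least 48 h at 37 C; viability read as ATP content by CellTiter-Glo luminescence.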
ATXN2 expr inh: inhibitors of ATXN2 expression; HEK-293 ATXN2-luciferase reporter, luminescence, 24 h; Potency, µM (titrated, usually from 57 µM), inactives show at the top dose activity change, negative = inhibition, hits mostly inhibitors; actives 0.72% (n = 360,000); AID 1745845; further: on the % scale 0 is the no-effect control and ±100 the full control effect; nearly all actives have a fitted effect of over 55% in size
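ATXN2-luciferase reporter cells (luciferase flanked by upstream and downstream ATXN2 gene portions) were treated 24 h at 37 °C with compounds at up to 57 uM. SteadyGlo luminescence gave expression; GF-AFC fluorescence gave viability.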
Numbers without * were called inactive; i = inactive; ? = inconclusive; nt = no result shown; [ ] = dose if it differs, or a comment. Rows were chosen to be rich in hits. Some 17% of all compounds tested hit in one or more screens of this group. The call rests on the fitted dose curve; in most records, active means well fitted curve in the direction sought with a large enough effect; inconclusive means small, poorly fitted or top-dose-only effect, or another doubt; inactive means no such curve, though single readings can be large; an effect the other way counts as inactive or inconclusive. Potency means the concentration at half of the fitted maximal effect.

SMILES | HepG2 viability | TGFb SMAD3 inh | TDP1 cell noCPT | S2 tox | DT40 TDP1 CPT | ATXN2 expr inh
Cn1c(=O)c2c(nc(NCCCN3CCOCC3)n2Cc2cccc(Cl)c2)n(C)c1=O | -3% | -1% | ? | i | ? | 7%
COC(=O)N/N=C/c1ccc(-c2cccc(Cl)c2)o1 | 2% | 16% | ? | i | 3% | -3%
Cc1ccc(C(=O)/C=C/c2ccc(Br)cc2)o1 | -27% | 0% | 23µM* | i | ? | -21%
Oc1ccc(N=Nc2cccc(C(F)(F)F)c2)cc1C=Nc1ccc(N2CCOCC2)cc1 | -21% | -2% | 18µM* | i | 23µM* | -21%
COC(=O)[C@@H]1CCCN1Cc1ccc2c(c1)CN(Cc1cccc(Cl)c1)CCO2 | nt | nt | -25% | i | 0%[9.04 µM] | nt
COc1ccc2c(c1)CC[C@H]1[C@@H]2CC[C@]2(C)[C@@H](NCCCCCCN3C(=O)C=CC3=O)CC[C@H]12 | nt | nt | nt | nt | nt | 40%
CCOc1ccc(C2CC(=O)c3c([nH]c(C(=O)OC4CCC(C)CC4)c3C)C2)cc1 (centres undefined) | -16% | -1% | -9% | i | -10% | 7%
COc1ccc(NS(=O)(=O)c2cccc(NC(=O)c3ccc(S(=O)(=O)N4CCCCCC4)cc3)c2)cc1 | -21% | 0% | 2.6µM* | ? | 3.7µM* | ?
Cc1ccc(C2N(c3ccccc3)C(=O)N3CCCN23)cc1 (centres undefined) | -3% | 1% | -16% | i | ? | nt
CCCCNC(=O)C1CCC(Cn2c(=O)c3sccc3n(CC(=O)N3CCCC3)c2=O)CC1 (centres undefined) | 0% | 8% | -17% | i | -4% | 10%
Cc1ccc(N(Cc2cc3cc(C)ccc3[nH]c2=O)S(=O)(=O)c2ccccc2)cc1 | 8% | -8% | 15µM* | i | 23µM* | 4%
CCOc1ccc(/C=N/NC(=O)c2cc3c(OC)cc(OC)cc3[nH]2)cc1OC | -35% | 4% | 16µM* | i | 13µM* | nt
CCCCNC(=O)C[C@@H]1C[C@@]2(C(=O)OCC)CCC=C2N(Cc2ccc(Cl)cc2Cl)C1=O | nt | nt | 16µM* | ? | ? | -29%
Cn1c(=O)c([N+](=O)[O-])c(Cl)c2ccccc21 | -64% | ? | 4.6µM* | nt | 2.6µM* | ?
Cc1ccc(S(=O)(=O)N2CCC(=O)N([C@H](COCc3cccc(Cl)c3)C(C)C)CC2)cc1 | nt | nt | 16µM* | i | 21µM* | -19%
Cc1csc2nc(CNS(=O)(=O)c3ccc(-c4ccccc4)cc3)cn12 | -33% | -20% | 18µM* | i | ? | -25%
COc1ccc(NC(=O)CSc2nc(-c3cccs3)cc(C(F)(F)F)n2)cc1OC | -8% | ? | 2.3µM* | i | 4.6µM* | -23%
Cc1nc2ccccc2n1CCC(=O)Nc1cccc(F)c1 | -2% | 2% | ? | i | ? | 20%
COc1ccc(-c2nc3sc(CCNC(=O)c4cc(Cl)ccc4OC)c(C)n3n2)cc1 | -19% | -17% | 13µM* | 25µM* | 16µM* | ?
CN1/C(=C\C(=O)c2cncc(Br)c2)C(C)(C)c2ccccc21 | -30% | 4% | 2.6µM* | i | 3.7µM* | -12%
CC(NC(=O)c1ccccc1NC(=O)c1ccccc1)C(=O)N1CCOCC1 (centres undefined) | 5% | 7% | -16% | i | -4% | 0%
COc1ccc(NC(=O)C2(C)CCN2Cc2ccc3ccccc3c2)cc1OC (centres undefined) | -39% | ? | ? | ? | ? | ?
N#Cc1cnn(-c2ccccc2)c1NC(=O)CN1CCOCC1 | 5% | -15% | -1% | i | 1% | 0%
CCOc1cccc2sc(NC(=O)CC)nc12 | 0% | -1% | 24% | i | 14% | -9%
O=C(CSc1nc2ccccc2[nH]1)Nc1ccc2c(c1)OCCO2 | 3% | ? | -17% | ? | ? | 14%
SMILES | HepG2 viability | TGFb SMAD3 inh | TDP1 cell noCPT | S2 tox | DT40 TDP1 CPT | ATXN2 expr inh
CCOc1ccc(-c2c(=O)n(OCc3nc4ccccc4[nH]3)c3ccccc3[n+]2[O-])cc1 | 13% | 4% | 23µM* | nt | ? | 9%
O=C(c1cccc(C(F)(F)F)c1)C1CCCN(Cc2cccc(OCCO)c2)C1 (centres undefined) | -1% | ? | 10µM* | i | ? | nt
CCCC(=O)N1CCC1(C)C(=O)Nc1cccc(F)c1 (centres undefined) | -11% | 9% | -20% | i | -25% | 2%
C=C(CO)C1Cc2c(ccc3c2OC2COc4cc(OC)c(OC)cc4C2C3=O)O1 (centres undefined) | nt | nt | 0.24µM* | nt | 0.3µM* | nt
COc1ccc(OC)c2c1C(=O)C(Cl)=C(Cl)C2=O | -103% | 3.2µM* | 0.41µM* | 7.9µM* | 0.23µM* | 7.1µM*
COc1ccc(NC(=O)C2=CC(c3ccc(C)cc3)=NS(=O)(=O)N2C)cc1 | -17% | ? | 23µM* | i | 16µM* | -18%
C=CCn1c(=NC(=O)c2ccccc2[N+](=O)[O-])sc2cc(S(C)(=O)=O)ccc21 | -12% | -5% | 21µM* | i | 16µM* | 2%
COc1ccccc1N=C1SCC(=O)N1Cc1ccco1 | -11% | -13% | -1% | i | 5% | -3%
CCOC(=O)C1(Cc2cccc(Cl)c2)CCCN(C(=O)c2ccnn2C)C1 (centres undefined) | -21% | -11% | ? | ? | 15µM* | 15%
COc1ccc(-n2cc(CNCCCN3CCCC3=O)c(-c3ccccc3Cl)n2)cc1 | -32% | ? | 16µM* | ? | 16µM* | -21%
CCC1=NN(C(=O)c2cccc([N+](=O)[O-])c2)C(O)(c2ccc(C)cc2)C1 (centres undefined) | -74% | ? | ? | ? | ? | -37%
COc1cc(OC)c2c(-c3ccccc3)cc(=O)oc2c1C(CC(=O)N1CCCC1)c1ccc2c(c1)OCO2 (centres undefined) | 6% | ? | 21µM* | ? | ? | ?
Oc1c(Br)cc(/C=N/Nc2nncc3ccccc23)cc1Br | -18% | -3% | 23µM* | i | ? | -3%
Cc1cc(OCC(=O)N2CCN(c3ccccn3)CC2)cc(C)c1Br | 1% | -7% | 16µM* | i | ? | -20%
CC(=O)Nc1ccc(NC(=O)c2ccc(Cl)c(S(=O)(=O)N3CCc4ccccc43)c2)cc1 | 1% | 0% | 4.6µM* | ? | ? | -20%
